Molecules are shown by their SMILES. In all, about 65,000 compounds went through this assay and about 2,100 (3.2%) showed an effect of 50% or more. The median lay at about -52%. This is one part of a sample in which strong results are shown more often than they occur.

This test deals with Plasmodium falciparum. The test can be described thus: Screen against P. falciparum Asexual Blood Stage (ABS), at 5uM. To be noted: tested at 5 uM. Format: functional, Dd2.
`Cc1c(C(=O)NCC(C)C)nnn1-c1cccc2c1CCN(C)C2`: the INHIBITION is 26.2%.

On to `CCn1c(CN2CCN(CCO)CC2)nc2c(F)cccc21`, for which the INHIBITION is reported as 10.6%.

With `NCC1Cc2cccc(-c3nccc(N4CCC(O)CC4)n3)c2O1` (configuration not stated), the INHIBITION is reported as 20.4%.

Consider `O=C(O)CCC(=O)N1CCN(CC2CC2)c2ncccc2C1`, for which the INHIBITION is -23.3%.

For `COc1ccc(C[C@H]2CN(Cc3ccoc3)CC[C@@H]2OC)cc1`, the INHIBITION came out at 64.8%.

Consider `CSCc1cc(F)ccc1CNC(=O)N1CCCC(CO)C1` (configuration not stated), for which the INHIBITION is -126%.

Consider `CC(C)C(=O)NC1CCCN(C(=O)c2ccc(O)c(Cl)c2)C1` (configuration not stated), for which the INHIBITION is -84%.

For the compound `Cc1ccc2c(n1)N(CCN(C)C)CCN(Cc1c(C)noc1C)C2`, the INHIBITION amounted to 63.1%.

As for `O=C(NCCN1CCC(c2cccs2)CC1)c1ccccc1C(F)(F)F`, the INHIBITION is reported as 34.2%.

With `COc1ccc(C[C@@H]2CC[C@H](CN(C)C3CCN(C)CC3)O2)cc1`, the INHIBITION is listed as 50.9%.

As for `Cc1cc(C)n(CC2CCCN2C(=O)c2c(C)noc2C)n1` (configuration not stated), the INHIBITION is -97.8%.

Turning to `O=C(NCCNc1cncc(Br)c1)c1ccc(O)cc1`, the INHIBITION is listed as 52.2%.

As to `Cc1ccc(C(=O)N2CCOC3(CCCC3)C2)c(=O)[nH]1`, the INHIBITION was -106%.

With `Cc1ccc(CN2CCc3nnc(COCCN(C)C)n3CC2)o1`, the INHIBITION is -116%.

Turning to `CC(C)NC(=O)C1(Cc2ccccc2-c2cncnc2)CCCNC1` (configuration not stated), the INHIBITION was -14.3%.

For the compound `NC(=O)c1ccc(C(=O)N2CCCCC2Cn2cccn2)s1` (configuration not stated), the INHIBITION worked out at -33.2%.

As for `Cn1cnc2c1C(COCc1ccccc1)N(Cc1ccncc1)CC2` (configuration not stated), the INHIBITION was 51.6%.

`CCN(CC)c1ccc(NS(=O)(=O)c2cccnc2)cn1`: the INHIBITION is 59.3%.

In the case of `COCCOCC(=O)Nc1ccc(F)cc1C`, the INHIBITION is listed as -33.5%.

With `CC(=O)N1CCC(c2ccnc(Nc3cncnc3)n2)CC1`, the INHIBITION is on record as -18.6%.

`NC(=O)CC1CCN(C(=O)c2cccn2Cc2cccs2)CC1`: the INHIBITION is reported as -68.7%.

With `CN1CC2(CCN(Cc3cccc(C#N)c3)CC2)CC1=O`, the INHIBITION was -15.1%.

As for `CCc1nc(C)c(CC(=O)N2CCC3(CC2)OCCCC3O)c(=O)[nH]1` (configuration not stated), the INHIBITION is reported as -109%.

On to `COc1c(CNC2CCOc3c(Cl)cccc32)c(C(C)C)nn1C` (configuration not stated), for which the INHIBITION is on record as -60.2%.

On to `N#CCCN(C(=O)CN1CCCC1c1cccs1)c1ccccc1F` (configuration not stated), for which the INHIBITION stood at 40%.

Consider `COc1cc(Oc2cnc3ccccc3n2)ccc1CN1CCCC1`, for which the INHIBITION was 59%.

As for `Cc1ccc(N(CCC#N)C(=O)CN2CCCC2c2cccs2)cc1` (configuration not stated), the INHIBITION was 13.3%.

In the case of `COc1ccccc1CN1C[C@@H]2COC[C@]2(COc2cccnc2)C1`, the INHIBITION was 52.9%.

With `CC(C)N(C)C(=O)c1ccc(CNc2ccncc2Cl)cc1`, the INHIBITION turned out to be 24.6%.

As for `Cc1ccc(CN2CCC3(CCC3NS(=O)(=O)c3ccccc3)CC2)o1` (configuration not stated), the INHIBITION came to 62.4%.

Turning to `CN(C)c1cc(C(=O)N2CCCCC2Cn2cccn2)ccn1` (configuration not stated), the INHIBITION is -202%.

`CC(C)Cn1nc(-c2ccc(C(=O)O)cc2)cc1-c1ccc(F)cc1`: the INHIBITION is reported as -57.3%.

Turning to `Cc1csc(CN2CC[C@H]3O[C@H](C(=O)Nc4cccnc4)CC[C@H]32)n1`, the INHIBITION is -18.1%.

On to `O=C1CO[C@@H]2CN(CC3CC3)C[C@H]2N1Cc1cccc(F)c1`, for which the INHIBITION is reported as -55%.

As for `c1ccc(-c2nc(CN3CCCCC3Cn3cncn3)co2)cc1` (configuration not stated), the INHIBITION is -87.1%.

As for `CCOC(=O)CCN(Cc1cccnc1)C(=O)c1cc(Cl)c[nH]1`, the INHIBITION is -43.4%.

On to `CCN(CC)CCn1cnc(-c2ccccc2)c1-c1ncc[nH]1`, for which the INHIBITION was -46.8%.

On to `COc1cccc2c1OCC(Cc1cc(C(=O)N3CCCC3)ccn1)C2` (configuration not stated), for which the INHIBITION is reported as -9.28%.

On to `Oc1ccc(Cl)cc1CNCc1ccccc1C(F)(F)F`, for which the INHIBITION was 64.5%.

For `COCCN1C[C@H]2[C@@H](C1)N(Cc1ccc(C)o1)CC[C@H]2OC`, the INHIBITION is given as -41.6%.

For the compound `FC(F)(F)c1cccc(C2(CNCc3ccncc3)CCOCC2)c1`, the INHIBITION is given as 51%.

In the case of `Cc1ccc(OC2(C(=O)NC(C)c3csc(C)n3)CCNCC2)cc1` (configuration not stated), the INHIBITION was 11.3%.

Regarding `COc1ccc(-c2cc(C3CCNCC3)nc(C)n2)cc1`, the INHIBITION was found to be -57.7%.

Regarding `Cc1occc1C(=O)N1CCC2(CCC2NC(=O)c2ccn(C)c2)CC1` (configuration not stated), the INHIBITION is listed as -23.1%.

For the compound `NC(=O)Cn1cc(NC(=O)N2CCN(c3ccc(F)cc3)CC2)cn1`, the INHIBITION is on record as -40.9%.

In the case of `CN(Cc1ccsc1)C(=O)c1cc2c([nH]c1=O)CCCC2=O`, the INHIBITION is listed as -198%.

For the compound `Cc1occc1C(=O)N1C[C@@H]2OCCN(CCN3CCCC3)[C@@H]2C1`, the INHIBITION is given as -86.8%.

As for `Clc1cccc(N2CCC(NCc3ncc[nH]3)C2)c1` (configuration not stated), the INHIBITION stood at 66.6%.

Regarding `COc1cccc(-c2cc(NCCO)nc3[nH]ccc23)n1`, the INHIBITION is on record as -62.1%.

In the case of `Cc1cc(-c2nn(C)c(Cl)c2CN2CC[C@H](CO)[C@@H](O)C2)no1`, the INHIBITION is recorded as -69.4%.

Regarding `CN(CC1CCCCO1)c1nc(-c2cccnc2)nc2c1CCNC2` (configuration not stated), the INHIBITION is -14.1%.

As to `CCN1CCCC(CNC(=O)CCc2ccc(OC)c(F)c2)C1` (configuration not stated), the INHIBITION came to -71.6%.

The values are drawn from ChEMBL document CHEMBL4513216, “Probing the Open Global Health Chemical Diversity Library for Multistage-Active Starting Points for Next-Generation Antimalarials” (ACS Infect Dis, 2020).
